Laboratory results reported in PubChem BioAssay.
Calls of active or inactive are those of the source. Unless noted, the rule behind the calls is not given here.

Tests used:
[1] = A549 cell viability effects, profiling panel, calcein-AM fluorescence, 48 h, basal (AID 1162); conditions: higher = more signal; note: test concentration not given here
[2] = adipocyte viability effects, profiling panel, cell-based, 3T3-L1 adipocytes, calcein-AM fluorescence, 48 h, basal (AID 1163); conditions: 3T3-L1 adipocytes viability, higher = more signal; note: test concentration not given here
[3] = HepG2 cell viability effects, profiling panel, calcein-AM fluorescence, 48 h, basal (AID 1164); conditions: higher = more signal; note: test concentration not given here
[4] = MM1S cell viability effects, profiling panel, calcein-AM fluorescence, 48 h, basal (AID 1165); conditions: higher = more signal;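 note: viability of MM1S multiple myeloma cells under basal unstimulated conditions; test concentration not given here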
[5] = basal RPMI8226 viability, no added stimulus, profiling panel, cell-based, calcein-AM fluorescence, 48 h, PK04 Diversity Set (AID 1166); conditions: RPMI8226 myeloma viability, higher = more signal;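 note: cells grown under basal conditions without added stimulus; test concentration not given here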
[6] = basal HepG2 mitochondrial membrane potential changes, profiling panel, cell-based, JC-1 fluorescence, 24 h, 100 nL compound (AID 1167); conditions: higher = more signal; note: test concentration not given here
[7] = basal 3T3-L1 adipocyte mitochondrial potential changes, profiling panel, cell-based, JC-1 fluorescence, 3T3-L1 adipocytes, 24 h, 100 nL compound (AID 1168); conditions: JC-1 mitochondrial fluorescence, higher = more signal, called active from +8 up or from −8 down; note: test concentration not given here
[8] = basal RPMI8226 mitochondrial membrane potential changes, profiling panel, cell-based, JC-1 fluorescence, 24 h, 100 nL compound (AID 1169); conditions: RPMI8226 myeloma, JC-1 mitochondrial potential fluorescence, higher = more signal; note: test concentration not given here
[9] = basal MM1S mitochondrial membrane potential changes, profiling panel, cell-based, JC-1 fluorescence, 24 h, 100 nL compound (AID 1170); conditions: higher = more signal; note: test concentration not given here
[10] = A549 lung cancer cell viability effects, profiling panel, resazurin fluorescence, 24 h, PK04 Diversity Set (AID 1171); conditions: higher = more signal, called active from +8 up or from −8 down; note: test concentration not given here
[11] = HepG2 liver cancer cell viability effects, profiling panel, resazurin fluorescence, 24 h, PK04 Diversity Set (AID 1172); conditions: higher = more signal; note: test concentration not given here
[12] = basal S. cerevisiae growth modulation, no modifier, primary screen, OD600, strain BY4716, 24 h, basal condition (AID 1173); conditions: OD600, 24 h, higher = more signal, called active from +8 up or from −8 down
[13] = MM1S myeloma cell viability, profiling panel, resazurin fluorescence, basal, 24 h, PK04 Diversity Set (AID 1174); conditions: higher = more signal, called active from +8 up or from −8 down;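 note: MM1S multiple myeloma cell line; test concentration not given here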
[14] = biological target: Dihydroorotate dehydrogenase (quinone), mitochondrial (Plasmodium falciparum (isolate 3D7)) (UniProt Q08210); experiment: PfDHODH enzyme inhibitors, primary screen, biochemical, C-terminal His tag, absorbance 600 nm (AID 1175); conditions: DCIP absorbance 600 nm, higher = more signal, called active from +8 up or from −8 down;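 note: recombinant parasite enzyme with a five histidine tag at its C terminus; test concentration not given here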
[15] = P. aeruginosa biofilm formation inhibitors, primary screen, strain PAO1, LB-PBS medium, absorbance 600 nm (AID 1176); note: test concentration not given here; conditions: P. aeruginosa PAO1 growth/biofilm, A600, 12 h; higher = more signal
[16] = S. cerevisiae RM11-1a growth modifiers, primary screen, strain RM11-1a, OD600, basal, 24 h (AID 1177); conditions: OD600, 24 h, higher = more signal, called active from +8 up or from −8 down;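 note: cultures grown under basal conditions with no added stressor; test concentration not given here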
[17] = E. coli acrAB mutant growth effects, primary screen, E. coli filamentation inducers, strain DRC39, OD650, 24 h (AID 1178); conditions: higher = more signal, called active from +8 up or from −8 down;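 note: growth measured as culture turbidity by optical density at 650 nm; test concentration not given here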
[18] = E. coli acrAB mutant growth effects, primary screen, E. coli filamentation inducers, strain DRC39, OD650, 48 h (AID 1179);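 note: screen aims at cell division blockers that make cells filament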; conditions: E. coli DRC39 delta-acrAB growth, higher = more signal, called active from +8 up or from −8 down
[19] = RPMI8226 myeloma cell viability, profiling panel, resazurin fluorescence, basal, 24 h, PK04 Diversity Set (AID 1180); conditions: higher = more signal;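 note: RPMI8826 multiple myeloma cell line at 5000 cells per well; test concentration not given here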
[20] = biological target: E3 ubiquitin-protein ligase XIAP (Homo sapiens) (UniProt P98170); experiment: XIAP binders, primary screen, biophysical, small-molecule microarray, fluorescence 635 nm (AID 1181); conditions: small-molecule microarray binding, higher = more signal;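 note: score merges 667 nm emission and signal to noise over triplicate slides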
E3 ubiquitin-protein ligase XIAP (Homo sapiens), sequence (P98170 whole entry, looked up): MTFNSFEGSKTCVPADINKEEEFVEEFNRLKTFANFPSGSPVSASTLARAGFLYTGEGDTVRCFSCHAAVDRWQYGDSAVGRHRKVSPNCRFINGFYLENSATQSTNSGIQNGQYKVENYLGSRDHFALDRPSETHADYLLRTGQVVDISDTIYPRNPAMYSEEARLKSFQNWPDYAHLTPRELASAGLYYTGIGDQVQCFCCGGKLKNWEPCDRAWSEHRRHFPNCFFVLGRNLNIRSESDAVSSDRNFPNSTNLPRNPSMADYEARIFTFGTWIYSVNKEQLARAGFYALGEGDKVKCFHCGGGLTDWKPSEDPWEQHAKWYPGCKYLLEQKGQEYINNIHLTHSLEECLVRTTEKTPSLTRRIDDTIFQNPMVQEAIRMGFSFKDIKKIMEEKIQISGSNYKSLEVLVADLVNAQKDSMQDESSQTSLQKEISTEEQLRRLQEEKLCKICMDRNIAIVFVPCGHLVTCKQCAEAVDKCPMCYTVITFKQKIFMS

Dihydroorotate dehydrogenase (quinone), mitochondrial (Plasmodium falciparum (isolate 3D7)), sequence (Q08210 whole entry, looked up): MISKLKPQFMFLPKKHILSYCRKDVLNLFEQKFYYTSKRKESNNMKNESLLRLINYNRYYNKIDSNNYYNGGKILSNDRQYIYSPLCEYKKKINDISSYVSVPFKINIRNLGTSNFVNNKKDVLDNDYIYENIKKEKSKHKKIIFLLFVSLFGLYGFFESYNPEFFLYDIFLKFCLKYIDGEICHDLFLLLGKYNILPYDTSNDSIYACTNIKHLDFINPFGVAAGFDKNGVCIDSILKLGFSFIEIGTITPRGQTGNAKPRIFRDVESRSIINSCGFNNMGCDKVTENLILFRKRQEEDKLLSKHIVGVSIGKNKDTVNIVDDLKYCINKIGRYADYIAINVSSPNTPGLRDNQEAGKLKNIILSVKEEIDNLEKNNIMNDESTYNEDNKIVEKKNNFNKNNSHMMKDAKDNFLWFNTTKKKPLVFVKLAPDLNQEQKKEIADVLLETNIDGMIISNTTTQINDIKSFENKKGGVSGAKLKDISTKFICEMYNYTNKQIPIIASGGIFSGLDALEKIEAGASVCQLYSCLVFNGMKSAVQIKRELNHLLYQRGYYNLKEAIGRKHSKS

Compound | z-score [1] | z-score [2] | z-score [3] | z-score [4] | z-score [5] | z-score [6] | z-score [7] | z-score [8] | z-score [9] | z-score [10] | z-score [11] | z-score [12] | z-score [13] | composite z-score [14] | z-score [15] | z-score [16] | z-score [17] | z-score [18] | z-score [19] | composite z-score [20]
COCC1C2CC[C@H]3C(OCc4ccc(F)cc4C(F)(F)F)OC[C@]4(C)[C@H]3C2=C(CN4C(=O)OC(C)(C)C)[C@H](C)C1COC (stereo not given in full) | -0.201 | -0.511 | 0.922 | -2.86 | -3.14 | 1.53 | -0.453 (inactive) | -0.507 | -1.42 | -0.546 (inactive) | -0.422 | 0.236 (inactive) | -0.481 (inactive) | -0.908 (inactive) | 0.383 (inactive) | -3.23 (inactive) | -0.93 (inactive) | 0.25 (inactive) | 0.092 | -0.122
COc1ccc(C#Cc2ccc3c(c2)[C@]2(C(=O)N3)[C@H](C(=O)N3CCc4cc(OC)c(OC)cc4C3)[C@H]3C(=O)O[C@H](c4ccccc4)[C@H](c4ccccc4)N3[C@@H]2c2ccc(OCCO)cc2)cc1 | 1.04 | 0.386 | 0.515 | -0.73 | 0.223 | -0.233 | 2.37 (inactive) | -0.513 | -1.5 | 0.185 (inactive) | 0.0594 | 2.37 (inactive) | -0.0819 (inactive) | -1.04 (inactive) | 1.66 (inactive) | 4.19 (inactive) | 0.452 (inactive) | 0.593 (inactive) | 1.5 | -0.209
C=C(CCCC)C(=O)CC[C@H](OC(=O)c1ccccc1-c1ccccc1C(=O)O)c1ccc(CO)o1 | 0.0743 | 0.418 | -0.862 | -0.0307 | 0.334 | -0.373 | -0.727 (inactive) | -0.658 | 0.063 | 1.09 (inactive) | 0.985 | 0.671 (inactive) | 0.319 (inactive) | -0.72 (inactive) | 0.497 (inactive) | 0.996 (inactive) | -0.154 (inactive) | 0.16 (inactive) | 0.64 | -0.154
CC1(C)C(=O)C(c2ccccc2)=C2CN3C(=O)N(CCc4ccccc4)C(=O)C3(Cc3ccccc3)C=C21 (stereo not given) | -0.739 | -0.295 | 0.54 | -0.0119 | 0.0826 | 0.000299 | -0.385 (inactive) | -0.871 | -1.52 | 0.199 (inactive) | -0.752 | 1.4 (inactive) | -1.22 (inactive) | 0.362 (inactive) | 0.784 (inactive) | 2.07 (inactive) | 0.0474 (inactive) | 0.222 (inactive) | -0.562 | 0.237
[N-]=[N+]=NCc1ccccc1[C@@H]1OC(c2ccc(OCCCO)cc2)=N[C@]1(Cc1ccccc1N=[N+]=[N-])C(N)=O | -0.533 | 0.306 | 0.0804 | -1.01 | -2.22 | -1.5 | -1.92 (inactive) | -0.918 | -0.0745 | -0.139 (inactive) | -0.0426 | -2.11 (inactive) | -0.727 (inactive) | 0.0263 (inactive) | 0.603 (inactive) | 0.604 (inactive) | 0.333 (inactive) | -0.37 (inactive) | -1.2 | 0.0656
COc1c(C)cc(-c2cc3c(c(-c4ccccc4)n2)[Si](C(C)C)(C(C)C)O[C@H]3c2ccccc2)cc1C | -0.77 | -0.11 | -0.0094 | -0.521 | -1.98 | -1.21 | -1 (inactive) | -0.016 | -0.198 | -0.0824 (inactive) | -0.315 | -0.0888 (inactive) | -0.477 (inactive) | -1.21 (inactive) | 0.161 (inactive) | -1.33 (inactive) | -0.102 (inactive) | -0.446 (inactive) | -0.327 | -0.0186
COCCOC(=O)N1C(=O)[C@@]2(c3cc(C#Cc4ccc(OC)cc4)ccc31)[C@H](c1ccc(O)cc1)N1[C@H](c3ccccc3)[C@H](c3ccccc3)OC(=O)[C@H]1[C@@H]2C(=O)N1CCN(c2ncccn2)CC1 | -0.514 | 0.546 | -0.0225 | -0.305 | -1.12 | -0.445 | 2.33 (inactive) | -0.525 | -0.339 | 0.484 (inactive) | 0.202 | 1.03 (inactive) | 0.292 (inactive) | 0.0094 (inactive) | 0.173 (inactive) | 1.75 (inactive) | 0.307 (inactive) | -0.0695 (inactive) | 0.138 | -0.224
C=C(C)[C@@H]1CC=C(C(O)C2C=CC3C(=O)N(Cc4ccccc4)C(=O)C3N2n2cnnc2)CC1 (stereo not given in full) | -0.675 | 0.233 | -1.05 | 0.364 | -0.176 | -0.458 | -0.403 (inactive) | 0.666 | -2.13 | 0.159 (inactive) | -0.429 | 0.349 (inactive) | -0.893 (inactive) | -0.295 (inactive) | 0.878 (inactive) | -0.616 (inactive) | 0.518 (inactive) | -0.66 (inactive) | -0.334 | 1.74
